Test results as given in article PMC8384837, “Expanding the binding specificity for RNA recognition by a PUF domain”.

Tests used:
Assay in all cases: yeast three-hybrid, YBZ-1, SC-Leu-His + 0.5 mM 3-AT, 4 days
Details in all cases: tags: N-Gal4 AD-HA kept; label: inside an RPR1-promoter hybrid RNA with tandem MS2 sites; ssRNA
[1] = target: PUM1 PUF domain R4-TPV (Homo sapiens, UniProt Q14671 828-1176, N971T;H972P;Q975V)
In short: (§1)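 Pumilio-1 PUF domain libraries, randomized at the three base-contacting residues of each repeat, were co-expressed with matching RNA elements from a centromeric plasmid in strain YBZ-1, which carries a LexA–MS2 coat fusion and a HIS3 reporter. Transformants grew for four days on SC-Leu (input) or on SC-Leu-His + 0.5 mM 3-AT (selection), and the repeat regions were PCR-amplified and Illumina-sequenced. The interaction score is the log change in variant frequency from input to selection. That logarithm is base 2, with a pseudocount of 1 where a variant was absent.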

[2] = target: PUM1 PUF domain R5-GRY (Homo sapiens, UniProt Q14671 828-1176, C1007G;Q1011Y)
In short: as §1

[3] = target: PUM1 PUF domain R5-RYE (Homo sapiens, UniProt Q14671 828-1176, C1007R;R1008Y;Q1011E)
In short: as §1

[4] = target: PUM1 PUF domain R5-SKC (Homo sapiens, UniProt Q14671 828-1176, C1007S;R1008K;Q1011C)
In short: as §1

[5] = target: PUM1 PUF domain R5-FRK (Homo sapiens, UniProt Q14671 828-1176, C1007F;Q1011K)
In short: as §1

[6] = target: PUM1 PUF domain R3-VWG (Homo sapiens, UniProt Q14671 828-1176, C935V;R936W;Q939G)
In short: as §1

[7] = target: T1, PUM1 PUF domain R6-NRS (Homo sapiens, UniProt Q14671 828-1176, Y1044R;Q1047S)
T1 sequence: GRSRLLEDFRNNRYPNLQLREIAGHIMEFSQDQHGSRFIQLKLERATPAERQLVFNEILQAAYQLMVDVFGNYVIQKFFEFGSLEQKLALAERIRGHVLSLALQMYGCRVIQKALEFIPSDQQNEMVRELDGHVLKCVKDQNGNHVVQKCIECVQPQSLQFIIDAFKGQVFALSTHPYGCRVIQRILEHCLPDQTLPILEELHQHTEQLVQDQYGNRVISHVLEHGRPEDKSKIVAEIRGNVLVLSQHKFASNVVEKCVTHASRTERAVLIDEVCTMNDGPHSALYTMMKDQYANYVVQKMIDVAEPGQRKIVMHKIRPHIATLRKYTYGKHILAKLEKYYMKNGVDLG
In short: as §1

[8] = target: PUM1 PUF domain R4-RIY (Homo sapiens, UniProt Q14671 828-1176, N971R;H972I;Q975Y)
In short: as §1

[9] = target: PUM1 PUF domain R4-GPY (Homo sapiens, UniProt Q14671 828-1176, N971G;H972P;Q975Y)
In short: as §1

[10] = target: PUM1 PUF domain R8-VFK (Homo sapiens, UniProt Q14671 828-1176, N1122V;Y1123F;Q1126K)
In short: as §1

GGCUAGAACUAGUGGAUCCCCCGGCGCCCGGCGGCUCGAGCCCGGGUAAGUGUAUAUAGUCUGCAUGCCGCCGGGCGCCAUGCCUGCAGGUCGACUCUAGAAAACAUG
binding signal [1]: 2.96 log2 enrichment (interaction score)

GGCUAGAACUAGUGGAUCCCCCGGCGCCCGGCGGCUCGAGCCCGGGUAAGUGUUAAUAGUCUGCAUGCCGCCGGGCGCCAUGCCUGCAGGUCGACUCUAGAAAACAUG
binding signal [2]: 3.13 log2 enrichment (interaction score)
binding signal [3]: 4.59 log2 enrichment (interaction score)
binding signal [4]: 3.5 log2 enrichment (interaction score)
binding signal [5]: 3.62 log2 enrichment (interaction score)

GGCUAGAACUAGUGGAUCCCCCGGCGCCCGGCGGCUCGAGCCCGGGUAAGUGUAAUUAGUCUGCAUGCCGCCGGGCGCCAUGCCUGCAGGUCGACUCUAGAAAACAUG
binding signal [6]: 2.33 log2 enrichment (interaction score)

GGCUAGAACUAGUGGAUCCCCCGGCGCCCGGCGGCUCGAGCCCGGGUAAGUGUAAAUAGUCUGCAUGCCGCCGGGCGCCAUGCCUGCAGGUCGACUCUAGAAAACAUG
binding signal [2]: 3.42 log2 enrichment (interaction score)
binding signal [1]: 2.59 log2 enrichment (interaction score)
binding signal [6]: 4.18 log2 enrichment (interaction score)
binding signal [7]: 3.98 log2 enrichment (interaction score)
binding signal [5]: 2.17 log2 enrichment (interaction score)
binding signal [8]: 7.23 log2 enrichment (interaction score)
binding signal [9]: 2.92 log2 enrichment (interaction score)

GGCUAGAACUAGUGGAUCCCCCGGCGCCCGGCGGCUCGAGCCCGGGUAAGUGUCAAUAGUCUGCAUGCCGCCGGGCGCCAUGCCUGCAGGUCGACUCUAGAAAACAUG
binding signal [2]: 0.08 log2 enrichment (interaction score)
binding signal [4]: 1.38 log2 enrichment (interaction score)
binding signal [5]: 3.81 log2 enrichment (interaction score)

GGCUAGAACUAGUGGAUCCCCCGGCGCCCGGCGGCUCGAGCCCGGGUAAGUGUAAGUAGUCUGCAUGCCGCCGGGCGCCAUGCCUGCAGGUCGACUCUAGAAAACAUG
binding signal [6]: 1.81 log2 enrichment (interaction score)

GGCUAGAACUAGUGGAUCCCCCGGCGCCCGGCGGCUCGAGCCCGGGUAAGUGUACAUAGUCUGCAUGCCGCCGGGCGCCAUGCCUGCAGGUCGACUCUAGAAAACAUG
binding signal [1]: 2.89 log2 enrichment (interaction score)

GGCUAGAACUAGUGGAUCCCCCGGCGCCCGGCGGCUCGAGCCCGGGUAAGCGUAAAUAGUCUGCAUGCCGCCGGGCGCCAUGCCUGCAGGUCGACUCUAGAAAACAUG
binding signal [10]: 4.7 log2 enrichment (interaction score)
